From PubChem BioAssay (Tox21)
Inconclusive results are not listed. Active and inactive are the calls of the source. Unless noted, calls come from the whole dose curve; as a rule, active = well fitted curve in the direction sought with a large enough effect in the repeat runs; inconclusive = weak or mixed curves; inactive = no such curve, though single readings can be large; an effect the other way counts as inactive or inconclusive.

Tests used:
[1] = qHTS assay to identify small molecule antagonists of the glucocorticoid receptor (GR) signaling pathway - cell viability counter screen (AID 720693); note: nearly all actives have a fitted effect of over 55% in size
[2] = qHTS assay to identify small molecule antagonists of the androgen receptor (AR) signaling pathway - cell viability counter screen (AID 743033; note: nearly all actives have a fitted effect of over 45% in size)
[3] = biological target: Androgen receptor (Homo sapiens) (UniProt P10275); assay: qHTS assay to identify small molecule antagonists of the androgen receptor (AR) signaling pathway (AID 743035; active = well fitted inhibition curve with a large enough effect in the signal ratio in the repeat runs, not every such curve was filed as active; the % refers to the signal ratio; note: potency is the fitted concentration of half-maximal effect)
Chain of Androgen receptor (Homo sapiens) (P10275 whole entry, looked up): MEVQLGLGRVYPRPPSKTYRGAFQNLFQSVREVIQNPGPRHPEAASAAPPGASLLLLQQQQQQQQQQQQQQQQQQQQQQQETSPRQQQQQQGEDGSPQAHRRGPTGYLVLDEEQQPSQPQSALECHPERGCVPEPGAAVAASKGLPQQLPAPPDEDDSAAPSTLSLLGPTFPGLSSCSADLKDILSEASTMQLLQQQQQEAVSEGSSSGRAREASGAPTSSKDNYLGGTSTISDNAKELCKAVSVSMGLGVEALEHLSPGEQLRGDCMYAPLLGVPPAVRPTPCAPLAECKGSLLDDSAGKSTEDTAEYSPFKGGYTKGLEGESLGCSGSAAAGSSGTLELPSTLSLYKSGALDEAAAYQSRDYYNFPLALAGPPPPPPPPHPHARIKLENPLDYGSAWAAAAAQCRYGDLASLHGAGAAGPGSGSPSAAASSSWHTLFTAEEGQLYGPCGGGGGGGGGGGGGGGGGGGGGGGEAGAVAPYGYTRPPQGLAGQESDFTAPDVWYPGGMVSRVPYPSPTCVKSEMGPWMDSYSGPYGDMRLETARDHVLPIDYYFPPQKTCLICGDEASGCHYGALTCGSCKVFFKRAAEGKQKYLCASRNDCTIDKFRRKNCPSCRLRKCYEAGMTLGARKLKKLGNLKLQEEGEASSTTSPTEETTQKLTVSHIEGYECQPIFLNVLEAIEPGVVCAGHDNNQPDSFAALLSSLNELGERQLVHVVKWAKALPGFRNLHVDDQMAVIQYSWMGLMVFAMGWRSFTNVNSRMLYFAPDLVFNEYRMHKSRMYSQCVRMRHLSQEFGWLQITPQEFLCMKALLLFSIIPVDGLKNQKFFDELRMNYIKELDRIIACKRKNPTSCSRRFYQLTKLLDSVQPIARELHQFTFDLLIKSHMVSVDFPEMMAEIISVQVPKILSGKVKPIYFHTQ
Procedure, shortened: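 HEK293 cells stably carrying a UAS-driven beta-lactamase reporter (AR-UAS-bla GripTite) were plated for 4 h at 37C, then given compound and the agonist R1881 and incubated 16 h. Reporter activity was read by LiveBLAzer B/G FRET fluorescence after 2 h at room temperature.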

[4] = biological target: Androgen receptor (Homo sapiens) (UniProt P10275); assay: qHTS assay to identify small molecule agonists of the androgen receptor (AR) signaling pathway (AID 743036; active = well fitted activation curve with a large enough effect in the signal ratio in the repeat runs, with a control signal flat, not every such curve was filed as active; the % refers to the signal ratio; note: potency is the fitted concentration of half-maximal effect)
Procedure, shortened: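 Reporter line: GeneBLAzer AR-UAS-bla-GripTite (HEK293). Steps: plate cells, 4 h rest, add compounds, 16 h at 37C, add LiveBLAzer B/G substrate, 2 h at RT, read fluorescence.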

[5] = biological target: Androgen receptor (Homo sapiens) (UniProt P10275); assay: qHTS assay to identify small molecule agonists of the androgen receptor (AR) signaling pathway using the MDA cell line (AID 743040; note: nearly all actives have a fitted effect of over 20% in size; note: potency is the fitted concentration of half-maximal effect)
Procedure, shortened: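 MDA-kb2 breast carcinoma cells stably carrying an MMTV-driven luciferase reporter (AR- and GR-responsive) were seeded and held 5 h at 37C, 0% CO2, then exposed to compounds in DMSO for 16 h. Luminescence was read 30 min after ONE-Glo addition.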

[6] = qHTS assay to identify small molecule antagonists of the androgen receptor (AR) signaling pathway using the MDA cell line - cell viability counter screen (AID 743041; note: nearly all actives have a fitted effect of over 45% in size)
Procedure, shortened: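 MDA-kb2 AR-luc human breast carcinoma cells (MMTV-luciferase, AR/GR responsive) were treated with compounds plus R1881 agonist for 16 h at 37 °C. Viability was read as CellTiter-Fluor fluorescence in the same wells as the reporter assay.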

[7] = qHTS assay to identify small molecule antagonists of the thyroid receptor (TR) signaling pathway - cell viability counter screen (AID 743064); note: nearly all actives have a fitted effect of over 50% in size; note: potency is the fitted concentration of half-maximal effect
Procedure, shortened: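 Plate GH3.TRE-Luc cells; incubate 4 h at 37 °C; add compound, then T3 to 1 nM final; incubate 23.5 h; add CellTiter-Fluor; incubate 30 min at 37 °C, 5% CO2; read fluorescence.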

[8] = qHTS assay to identify small molecule antagonists of the thyroid receptor (TR) signaling pathway (AID 743065); note: nearly all actives have a fitted effect of over 55% in size; note: potency is the fitted concentration of half-maximal effect
Procedure, shortened: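 GH3.TRE-Luc rat pituitary cells carrying two TR response elements driving luciferase were plated for 4 h, given compound plus 1 nM T3 (final), and incubated 23.5 h at 37 C. ONE-Glo luminescence measured reporter inhibition; CellTiter-Fluor fluorescence tracked cytotoxicity.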

[9] = test system: thyroid hormone receptor (rat, GH3 cells); assay: qHTS assay to identify small molecule agonists of the thyroid receptor (TR) signaling pathway (AID 743066; calls by dose curve)
[10] = biological target: Estrogen receptor (Homo sapiens) (UniProt P03372); assay: qHTS assay to identify small molecule antagonists of the estrogen receptor alpha (ER-alpha) signaling pathway (AID 743069; active = well fitted curve in the direction sought with a large enough effect in the signal ratio in the repeat runs, not every such curve was filed as active; the % refers to the signal ratio)
Chain of Estrogen receptor (Homo sapiens) (P03372 whole entry, looked up): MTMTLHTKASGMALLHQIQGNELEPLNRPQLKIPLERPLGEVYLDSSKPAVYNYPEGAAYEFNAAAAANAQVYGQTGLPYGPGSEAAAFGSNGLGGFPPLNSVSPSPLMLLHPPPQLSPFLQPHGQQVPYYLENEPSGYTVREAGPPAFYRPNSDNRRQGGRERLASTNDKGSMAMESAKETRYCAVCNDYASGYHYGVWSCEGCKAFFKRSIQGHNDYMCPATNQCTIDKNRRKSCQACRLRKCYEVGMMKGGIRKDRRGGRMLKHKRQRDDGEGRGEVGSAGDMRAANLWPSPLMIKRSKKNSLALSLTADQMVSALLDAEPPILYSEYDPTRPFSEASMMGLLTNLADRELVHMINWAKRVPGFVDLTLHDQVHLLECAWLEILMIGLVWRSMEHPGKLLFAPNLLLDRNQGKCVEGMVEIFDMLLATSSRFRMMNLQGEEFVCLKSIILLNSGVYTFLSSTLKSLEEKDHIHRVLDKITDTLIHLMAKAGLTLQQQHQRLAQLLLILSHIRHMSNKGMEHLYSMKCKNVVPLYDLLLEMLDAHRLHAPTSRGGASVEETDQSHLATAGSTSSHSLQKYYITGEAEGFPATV
Procedure, shortened: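 HEK293 cells stably carrying an ER-alpha-UAS-bla beta-lactamase reporter were pre-cultured overnight in 2% charcoal-stripped FBS medium. Test compounds in DMSO were added together with 17beta-estradiol for 18 hr at 37C. Read-out was fluorescence after 2 hr with LiveBLAzer B/G FRET substrate at room temperature.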

[11] = qHTS assay to identify small molecule antagonists of the estrogen receptor alpha (ER-alpha) signaling pathway - cell viability counter screen (AID 743074; calls by dose curve; note: nearly all actives have a fitted effect of over 45% in size)
[12] = biological target: Estrogen receptor (Homo sapiens) (UniProt P03372); assay: qHTS assay to identify small molecule agonists of the estrogen receptor alpha (ER-alpha) signaling pathway (AID 743075; calls by dose curve)
[13] = biological target: Estrogen receptor (Homo sapiens) (UniProt P03372); assay: qHTS assay to identify small molecule agonists of the estrogen receptor alpha (ER-alpha) signaling pathway using the BG1 cell line (AID 743079); details: BG1Luc4E2 cells, ERE-luciferase agonist, 22 h; activation: at 70.3 µM (top of the series); note: nearly all actives have a fitted effect of over 20% in size; note: potency is the fitted concentration of half-maximal effect
[14] = qHTS assay to identify small molecule antagonists of the estrogen receptor alpha (ER-alpha) signaling pathway using the BG1 cell line (AID 743080; calls by dose curve; note: nearly all actives have a fitted effect of over 25% in size; note: potency is the fitted concentration of half-maximal effect)
Procedure, shortened: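 Antagonist mode: compounds in DMSO were pinned onto BG1-Luc-4E2 cells alongside 17beta-estradiol agonist, incubated 21.5 h, and ERE-driven luciferase measured with ONE-Glo. Cytotoxicity was multiplexed using CellTiter-Fluor fluorescence.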

[15] = qHTS assay to identify small molecule antagonists of the estrogen receptor alpha (ER-alpha) signaling pathway using the BG1 cell line - cell viability counter screen (AID 743081);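 note: compound given together with 17beta-estradiol as the ER stimulus; nearly all actives have a fitted effect of over 45% in size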
Aromatase (Homo sapiens) = Aromatase (Homo sapiens) (UniProt P11511); assay: qHTS assay to identify aromatase inhibitors (AID 743083); note: nearly all actives have a fitted effect of over 55% in size; note: potency is the fitted concentration of half-maximal effect
Chain of Aromatase (Homo sapiens) (P11511 whole entry, looked up): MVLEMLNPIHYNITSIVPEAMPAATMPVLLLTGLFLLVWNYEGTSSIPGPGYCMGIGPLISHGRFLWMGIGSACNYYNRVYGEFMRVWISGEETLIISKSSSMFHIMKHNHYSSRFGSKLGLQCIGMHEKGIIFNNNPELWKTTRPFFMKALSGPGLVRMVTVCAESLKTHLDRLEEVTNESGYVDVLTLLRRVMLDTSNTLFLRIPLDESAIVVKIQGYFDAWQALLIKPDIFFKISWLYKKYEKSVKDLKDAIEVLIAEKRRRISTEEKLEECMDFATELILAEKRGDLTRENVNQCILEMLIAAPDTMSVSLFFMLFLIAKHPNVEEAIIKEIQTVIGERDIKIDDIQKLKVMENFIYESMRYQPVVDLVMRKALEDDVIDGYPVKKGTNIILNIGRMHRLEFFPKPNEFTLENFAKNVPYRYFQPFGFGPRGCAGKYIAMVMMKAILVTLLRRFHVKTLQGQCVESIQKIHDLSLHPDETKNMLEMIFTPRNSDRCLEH

[16] = qHTS assay for identifying genotoxic compounds that show differential cytotoxicity against isogenic chicken DT40 cell lines with known DNA damage response pathways - wild type cell line (AID 743012); note: nearly all actives have a fitted effect of over 60% in size; note: potency is the fitted concentration of half-maximal effect
Procedure, shortened: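 Parental DNA repair-proficient DT40 cells, 300 per well, were pre-incubated ~0.5 h at 37 C/5% CO2, pin-dosed with compounds in DMSO, then incubated 40 h. Viability was read as CellTiter-Glo luminescence after 30 min at room temperature.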

[17] = qHTS assay for identifying genotoxic compounds that show differential cytotoxicity against isogenic chicken DT40 cell lines with known DNA damage response pathways - Rad54/Ku70 mutant cell line (AID 743015); note: nearly all actives have a fitted effect of over 60% in size; note: potency is the fitted concentration of half-maximal effect
[18] = qHTS assay for identifying genotoxic compounds that show differential cytotoxicity against isogenic chicken DT40 cell lines with known DNA damage response pathways - Rev3 mutant cell line (AID 743014); note: potency is the fitted concentration of half-maximal effect; nearly all actives have a fitted effect of over 55% in size

Measured: Potency

CC(=O)OCC(=O)[C@H]1CC[C@H]2[C@@H]3CCC4=CC(=O)CC[C@]4(C)[C@H]3CC[C@]12C
active: [4] 0.0301 µM | [5] 9.44 µM | [8] 13.3 µM | [13] 4.22 µM
not listed: [16] | [17] | [18]
inactive: all other assays above

CCCCC/C(=C\c1ccccc1)CO
active: [7] 48 µM | Aromatase (Homo sapiens) 30.3 µM
inactive: [1] | [6] | [9] | [11] | [15]

CCC1(C)CC(=O)NC1=O (stereo not given)
not listed: [1] | [2] | [3] | [4] | [5] | [18]
inactive: all other assays above

Cc1ccc(S(=O)(=O)NC2CCCCC2)cc1
active: [14] 68.1 µM
inactive: [1] | [2] | [6] | [7] | [8] | [9] | [11] | [12] | [15] | Aromatase (Homo sapiens)

CCCOC(=O)c1ccc(N)cc1
active: [17] 23.7 µM
inactive: [16] | [4] | [5] | [6] | [8] | [9] | [11] | [12] | [15] | Aromatase (Homo sapiens)

CC1(C)O[C@@H]2C[C@H]3[C@@H]4CCC5=CC(=O)C=C[C@]5(C)[C@H]4[C@@H](O)C[C@]3(C)[C@]2(C(=O)CO)O1
active: [13] 0.596 µM
not listed: [2] | [3] | [4] | [5] | [14] | [16] | [18]
inactive: all other assays above

COCc1c(C(C)C)nc(C(C)C)c(/C=C/[C@@H](O)C[C@@H](O)CC(=O)O)c1-c1ccc(F)cc1
inactive: [6] | [7] | [9] | [11] | [15]
active: [16] 0.075 µM | [18] 0.0133 µM | [17] 0.298 µM | [5] 13.3 µM | [8] 11.9 µM | [13] 11.9 µM

COc1cc2c(cc1OC)-c1cc(=Nc3c(C)cc(C)cc3C)n(C)c(=O)n1CC2
inactive: [5] | [12]
active: [16] 2.66 µM | [18] 4.22 µM | [17] 6.68 µM | [3] 19 µM | [7] 21.1 µM | [8] 18.8 µM | Aromatase (Homo sapiens) 26.6 µM
